L3MBTL1 block – qHTS Assay for the Inhibitors of L3MBTL1 | 0.66% of 230,000 active | AlphaScreen L3MBTL1–H3K9me1 peptide binding | Lethal(3)malignant brain tumor-like protein 1 (Homo sapiens), Q9Y468 | Potency, µM (series often up to 57.1 µM), usual class: inhibitors; note: nearly all actives have a fitted effect of over 60% in size
Target sequence (Q9Y468 whole entry, looked up): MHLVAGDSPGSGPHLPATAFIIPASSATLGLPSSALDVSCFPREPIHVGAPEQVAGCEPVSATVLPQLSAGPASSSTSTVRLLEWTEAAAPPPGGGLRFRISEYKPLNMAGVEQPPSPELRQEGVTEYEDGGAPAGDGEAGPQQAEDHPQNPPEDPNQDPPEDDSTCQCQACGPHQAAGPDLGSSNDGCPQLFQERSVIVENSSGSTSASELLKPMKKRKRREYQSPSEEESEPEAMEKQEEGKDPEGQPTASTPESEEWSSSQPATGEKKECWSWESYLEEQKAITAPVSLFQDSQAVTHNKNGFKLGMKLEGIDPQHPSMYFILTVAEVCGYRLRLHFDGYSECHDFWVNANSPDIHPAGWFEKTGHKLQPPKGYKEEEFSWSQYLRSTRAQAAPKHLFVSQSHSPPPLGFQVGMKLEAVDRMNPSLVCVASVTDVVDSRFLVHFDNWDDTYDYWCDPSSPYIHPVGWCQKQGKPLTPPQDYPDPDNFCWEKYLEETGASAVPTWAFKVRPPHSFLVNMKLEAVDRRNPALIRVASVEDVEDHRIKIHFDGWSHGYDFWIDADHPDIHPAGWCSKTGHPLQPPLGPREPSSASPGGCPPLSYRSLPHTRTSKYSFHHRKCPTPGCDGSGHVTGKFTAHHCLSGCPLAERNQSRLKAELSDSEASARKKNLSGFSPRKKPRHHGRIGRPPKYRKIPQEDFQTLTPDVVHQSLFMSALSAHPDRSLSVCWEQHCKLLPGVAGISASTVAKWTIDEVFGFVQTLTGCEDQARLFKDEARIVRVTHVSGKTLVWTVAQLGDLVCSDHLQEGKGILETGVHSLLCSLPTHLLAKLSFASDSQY
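AlphaScreen proximity signal between nickel-chelate acceptor and streptavidin donor beads (final 10 ug/mL) reports binding of 50 nM L3MBTL1 to 75 nM biotin-H3 K9me1 peptide; complex incubated with compounds 30 min at room temperature; cefsulodin titration as control.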
RECQ1 inh-1 – qHTS Assay for Inhibitors of RecQ-Like Dna Helicase 1 (RECQ1). 0.54% of 240,000 active. RECQ1 DNA unwinding, red fluorescence kinetic read. ATP-dependent DNA helicase Q1 (Homo sapiens), P46063. Potency, µM (doses to about 57.3 µM), most hits filed as inhibitors; note: nearly all actives have a fitted effect of over 30% in size
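RECQ1T1 50 nM; forked duplex (20 bp + 30-nt ss tails) 200 nM, ATP 2 mM final; pH 8.0, 2 mM MgCl2, 2.5 ug/ml poly(dI-dC); 15 min compound preincubation; discontinuous kinetic read over 2 h at RT.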
APE1 inh – qHTS Assay for Inhibitors of the Human Apurinic/apyrimidinic Endonuclease 1 (APE1). DNA repair nuclease/redox regulator APEX1 (Homo sapiens), P27695. 0.35% of 350,000 active. recombinant APE1, TAMRA/BHQ-2 abasic DNA cleavage fluorescence. AID 2517, 2012. Potency, µM (doses to about 65.8 µM), hits mostly inhibitors; note: nearly all actives have a fitted effect of over 55% in size
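Activity was derived from the fluorescence gain between first and third kinetic reads (60 s intervals, ex 525/em 598 nm) after 50 nM THF-abasic TAMRA/BHQ-2 duplex was added to 0.75 nM APE1 preincubated 15 min with compound.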
BLM inh-1 – qHTS Assay for Inhibitors of Bloom's syndrome helicase (BLM); AID 2528, 2010; RecQ-like DNA helicase BLM (Homo sapiens), P54132; recombinant BLM DNA unwinding, fluorescence dequenching; Potency, µM (top dose mostly 56.1 µM), usual class: inhibitors; 0.2% of 350,000 active; note: nearly all actives have a fitted effect of over 35% in size
BLM inh-2 – qHTS Confirmation Assay for Inhibitors of Bloom's syndrome helicase (BLM). shares compounds with BLM inh-1. BLM DNA unwinding, fluorescence quenching, biochemical. Potency, µM, hits mostly inhibitors. 40% of 220 active. AID 2585, 2010;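 note: strand separation dequenches TAMRA so unwinding raises red fluorescence; series mostly up to about 69 µM; nearly all actives have a fitted effect of over 45% in size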
RECQ1 conf – Confirmation qHTS Assay for Inhibitors of RecQ-Like Dna Helicase 1 (RECQ1); AID 2708, 2010; Potency, µM (titrated, usually from 229 µM), hits mostly inhibitors; 28% of 610 active; RECQ1 helicase DNA unwinding, fluorescence; shares compounds with RECQ1 inh-1; note: nearly all actives have a fitted effect of over 45% in size
ADP FP counter – Counterscreen for RECQ1 Inhibitors: ADP Fluorescence Polarization Displacement Assay; shares compounds with RECQ1 inh-1; ADP fluorescence polarization displacement counterscreen; Potency, µM (highest dose often 228 µM), most hits filed as inhibitors; 27% of 530 active; note: nearly all actives have a fitted effect of over 45% in size
RECQ1 inh-2 – Confirmation qHTS Assay for Inhibitors of RecQ-Like Dna Helicase 1 (RECQ1) - Round 2 Cherry Picks. 15% of 1,100 active. recombinant RECQ1 DNA unwinding, red fluorescence. AID 504841, 2011. shares compounds with RECQ1 inh-1. Potency, µM (highest dose often 119 µM), usual class: inhibitors; note: nearly all actives have a fitted effect of over 50% in size
Large screens that a line does not name were inactive (follow-up assays come after a bar, where shown). Compounds with a hit are over-represented: about 0.78% of the library has one in this group of screens. Calls come from the whole dose curve; as a rule, active = well fitted curve in the direction sought with a large enough effect; inconclusive = small, poorly fitted or top-dose-only effect, or another doubt; inactive = no such curve, though single readings can be large; an effect the other way counts as inactive or inconclusive.

Cc1cccc(NC(=O)CN(C)S(=O)(=O)c2ccc3c(c2)c(=O)n(C)c(=O)n3C)c1C	none (no result: L3MBTL1 block, RECQ1 inh-1, APE1 inh)
Cc1ccc(-c2csc3nnc(SCC(=O)Nc4nsc(-c5ccccc5)n4)n23)cc1	none (no result: L3MBTL1 block)
O=C(NC1(O)C(=O)c2ccccc2C1=O)c1ccccc1	L3MBTL1 block inconclusive, APE1 inh inconclusive, BLM inh-1 inconclusive
CCCCn1c(SCC(=O)c2ccccc2)nc2ccsc2c1=O	none
O=c1c(-c2cc(F)cc(F)c2)nc2cnc(N3CCNCC3)nc2n1Cc1ccc(F)cc1	RECQ1 inh-1 inconclusive, APE1 inh inconclusive, BLM inh-1 35µM (no result: L3MBTL1 block) | BLM inh-2 inconclusive | RECQ1 inh-2 inconclusive
Cc1ccc(-c2nc3c(c(SCC(=O)Nc4cccc(C(=O)O)c4)n2)Cc2cccc(C)c2O3)cc1	L3MBTL1 block 5.6µM, APE1 inh 1.9µM, BLM inh-1 4.5µM (no result: RECQ1 inh-1) | BLM inh-2 14µM | RECQ1 conf 6.5µM
COc1cc(OC)c2c(c1)OC(c1ccccc1)CC2=O (configuration not stated)	none (no result: L3MBTL1 block)
O=C(O)c1ccc(-c2c3nc(c(-c4ccc(C(=O)O)cc4)c4ccc([n-]4)c(-c4ccc(C(=O)O)cc4)c4nc(c(-c5ccc(C(=O)O)cc5)c5ccc2[n-]5)C=C4)C=C3)cc1.[Mn+3]	none (no result: L3MBTL1 block)
COc1cc(OC)cc(C(=O)N(Cc2cc3cc(C)ccc3[nH]c2=O)C(C)C)c1	none
Cn1c(C(=O)O)c(CC(=O)NCC2COc3ccccc3O2)c2ccccc21 (configuration not stated)	none | RECQ1 conf inactive | ADP FP counter inactive
CCOc1ccccc1CNc1ccc(O)cc1	L3MBTL1 block inconclusive, RECQ1 inh-1 20µM, BLM inh-1 28µM | BLM inh-2 inactive | RECQ1 conf inactive | ADP FP counter 56µM | RECQ1 inh-2 inactive
COc1ccc(Br)cc1CNc1ccc(O)cc1	L3MBTL1 block inconclusive, RECQ1 inh-1 28µM, BLM inh-1 20µM | BLM inh-2 inactive | RECQ1 inh-2 inactive
CCOC(=O)c1sc2nc3c(SCC(=O)O)cc(C(=O)c4cc(F)ccc4O)cn3c(=O)c2c1C	RECQ1 inh-1 inconclusive, APE1 inh 8.9µM, BLM inh-1 22µM | BLM inh-2 32µM | RECQ1 inh-2 inactive
CCOc1ccc(C(=O)Nc2ccc(-c3nc4ccccc4[nH]3)cc2)cc1[N+](=O)[O-]	RECQ1 inh-1 7.9µM | BLM inh-2 inconclusive | RECQ1 conf inconclusive | RECQ1 inh-2 inconclusive
Cc1oc(-c2ccc(C(=O)NCc3ccccc3)cc2)nc1CN1CCc2ccccc21	none (no result: L3MBTL1 block, RECQ1 inh-1, APE1 inh)
CSc1nc(N(C)CCO)c2sc3nc(-c4ccco4)c4c(c3c2n1)CCC4	L3MBTL1 block inconclusive, RECQ1 inh-1 inconclusive, BLM inh-1 20µM | BLM inh-2 inconclusive
CSCC[C@H](N)C(=O)N[C@@H](CCCN=C(N)N)C(=O)N[C@@H](CC(C)C)C(=O)N[C@@H](Cc1ccccc1)C(=O)N[C@H](C(=O)O)C(C)C	none (no result: L3MBTL1 block)
COc1ccc(C2=Nn3c(nnc3-c3cc(OC)ccc3OC)SC2)cc1	none (no result: L3MBTL1 block)
N#Cc1c(-c2ccc(F)cc2)no[n+]1[O-]	none (no result: L3MBTL1 block, RECQ1 inh-1, BLM inh-1)
COc1ccc(-n2c(SCC(=O)Nc3nccs3)nnc2-c2ccoc2C)cc1	none (no result: L3MBTL1 block) | RECQ1 conf inactive | ADP FP counter inactive
c1ccc(Nc2nc(NCC3CCCO3)c3ccccc3n2)cc1 (configuration not stated)	none
COc1ccccc1CNC(=O)COC(=O)c1cc(-c2ccco2)nc2ccccc12	RECQ1 inh-1 inconclusive, APE1 inh 11µM, BLM inh-1 11µM (no result: L3MBTL1 block) | BLM inh-2 18µM | RECQ1 inh-2 inconclusive
Cc1cccc(NC(=O)CN(C)S(=O)(=O)c2cccc3nsnc23)c1C	none
Cc1[nH]c2ccccc2c1/C=N/NC(=O)c1cccc([N+](=O)[O-])c1	RECQ1 inh-1 1.6µM | BLM inh-2 inconclusive | RECQ1 conf inconclusive | ADP FP counter inactive
O=c1c2cc(Br)cc(Br)c2oc2nc3n(c(=O)c12)CCCS3	none (no result: L3MBTL1 block)
COc1cccc(C2CN(c3ccc(F)cc3F)N=C2c2cccs2)c1OC (configuration not stated)	none
O=C(CSc1nnc2scc(-c3ccccc3)n12)Nc1nsc(-c2ccccc2)n1	BLM inh-1 20µM | BLM inh-2 36µM
CC1=NN(c2ccccc2)C(=O)/C1=C/c1c(O)n(-c2ccc(F)c(Cl)c2)[nH]c1=O	BLM inh-1 18µM | BLM inh-2 36µM
O=C(O)CSc1cc(C(=O)c2ccccc2O)cn2c(=O)c3c(-c4ccccc4)csc3nc12	BLM inh-1 28µM | BLM inh-2 inconclusive
N#Cc1no[n+]([O-])c1-c1ccccc1	none (no result: L3MBTL1 block, RECQ1 inh-1, BLM inh-1)
O=C(/C=C/c1ccc(Br)cc1)c1ccc(NC(=O)c2ccco2)cc1	RECQ1 inh-1 4µM | BLM inh-2 27µM | RECQ1 conf inconclusive | RECQ1 inh-2 inconclusive
O=C(O)C1Nc2c(O)cccc2C2C=CCC12 (configuration not stated)	L3MBTL1 block 1µM, RECQ1 inh-1 4µM, APE1 inh 3.5µM, BLM inh-1 4.5µM | BLM inh-2 5.4µM | RECQ1 conf inconclusive
Cc1ccc2nc(/C(C#N)=C/c3ccc(-c4cccc([N+](=O)[O-])c4)o3)[nH]c2c1	BLM inh-1 22µM | BLM inh-2 13µM
Cc1nc2cc(-c3ccsc3-n3c(C)ccc3C)[nH]n2c(=O)c1Cl	RECQ1 inh-1 2.8µM, APE1 inh inconclusive, BLM inh-1 16µM (no result: L3MBTL1 block) | BLM inh-2 inconclusive | RECQ1 conf 40µM | ADP FP counter 32µM | RECQ1 inh-2 inconclusive
O=C(NCc1ccco1)c1c2c(nc3ccccc13)CCC2	L3MBTL1 block inconclusive, RECQ1 inh-1 28µM, APE1 inh inconclusive, BLM inh-1 18µM | BLM inh-2 inconclusive | RECQ1 inh-2 inconclusive

Assay outcomes from PubChem.
